# According to PubChem BioAssay (NCI):
# “And” between values parts separate entries of the source, which are not always exact repeats. Equal values may be shown once. This is part of a sample that, as a whole, favours compounds with a hit. Of some 79,000 tested, about 15% had one in any assay. Where a structure was tested more than once in an assay, its records may differ in their call. The source made the active and inactive calls. Rule as the data show it: active = growth inhibition above about 70%; inactive = the rest.
# Test: NCI Yeast Anticancer Drug Screen. Data for the mec2-1 strain (AID 157)
# Conditions: S. cerevisiae mec2-1 strain, at 5.0 µM (retest, dose inferred, filed as 0.5), stronger effect = higher value
# Procedure, shortened: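 Strain: mec2-1 (DNA repair/cell cycle alteration). Compound exposure, then growth measured; inhibition expressed relative to vehicle.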
row,Structure (SMILES),growth inhibition
1,COC(=O)CC1(C(=O)O)CC2(Cl)C(Cl)=C(Cl)C1(Cl)C2(Cl)Cl (configuration not stated),10% (inactive)
2,CCCCN(C)CC(C(C)=O)C(c1ccccc1)c1c(O)c2ccccc2oc1=O (configuration not stated),18% (inactive)
3,O=[n+]1c2ccccc2n([O-])c2ccccc21.[Cl][Ni][Cl],75% (active)
4,COc1ccc(C(Cc2ccc(Cl)c(Cl)c2)NCCO)cc1 (configuration not stated),-5% (inactive)
5,O=C(N/N=C/c1cc(Cl)cc(Cl)c1[O-])c1ccccc1O.O=C(N/N=C/c1cc(Cl)cc(Cl)c1[O-])c1ccccc1O.[Zn+2],97% (active)
6,Oc1ccc(Cl)cc1Sc1cc(Cl)ccc1O,98% (active) and 94% (active) and 68% (inactive)
7,O=S(=O)([O-])[O-].[OH3+].[OH3+].[OH3+].[Ru+2].c1ccccc1,-1% (inactive)
8,CCCCCC(Cn1ccnc1)c1ccc(Cl)cc1Cl (configuration not stated),50% (inactive)
9,CC1=C(CO)C(=O)OC(C(C)C2CCC3C4CC5OC56C(O)C(N5CC5)=CC(=O)C6(C)C4CCC23C)C1 (configuration not stated),3% (inactive)
10,CCCC[CH2][Sn]([CH2]CCCC)[CH2]CCCC.CCCC[CH2][Sn]([CH2]CCCC)[CH2]CCCC,61% (inactive)
11,CCC[CH2][Sn]1([CH2]CCC)[O]C(=O)C(C(C)C)N=Cc2ccccc2[O]1 (configuration not stated),17% (inactive)
12,Oc1c(Cl)cc(-c2cc(Cl)c(O)c(Cl)c2)cc1Cl,96% (active)
13,CC(=O)Nc1ccc(/C=N/N=C(/N)N[N+](=O)[O-])cc1,-7% (inactive)
14,CC(Br)c1ccccc1 (configuration not stated),1% (inactive)
15,C[Si]1(C)CCCCC2(C1)C(=O)NC(=O)NC2=O,4% (inactive)
16,CCCCCCCCCCCCCCCc1cccc(O)c1O,-2% (inactive)
17,CC1(C)OC2OC3C(CN(CCCl)Cc4ccccc4)OC(c4ccccc4)OC3C2O1 (configuration not stated),-26% (inactive)
18,FC(F)(F)c1nc2ccc(SSc3ccc4nc(C(F)(F)F)[nH]c4c3)cc2[nH]1,13% (inactive)
19,O=[N+]([O-])c1csc([N+](=O)[O-])c1,97% (active)
20,CCc1cc2c(cc1-c1csc(C/C(N)=N/O)n1)C(C)(C)CCC2(C)C,38% (inactive)
21,CCCCCCCC[N+](CCCC)(CCCC)CCCC (tested in a mixture with another compound),99% (active)
22,CCC[CH2][Sn]([CH2]CCC)([S]C#N)[S]C#N,96% (active)
